Assay results taken from PubChem BioAssay AID1345083 (National Center for Advancing Translational Sciences (NCATS), 2018).
Among all 94,000 compounds or so, about 6,200 (6.6%) were called active. Inconclusive results (about 31%) are left out. The entries come from a sample that favours actives as a whole. Unmarked numbers belong to inactive results. The call rests on the fitted dose curve; in most records, active means well fitted inhibition curve with a large enough effect; inconclusive means small, poorly fitted or top-dose-only effect; inactive means flat fitted curve, though single readings scatter.

Test: Cytotoxic Profiling in HEK 293 Cell Line of Diverse Libraries Using Quantitative High-Throughput Screening; further: nearly all actives have a fitted effect of over 60% in size
Conditions: HEK 293 viability, ATP luminescence (CellTiter-Glo), 48-72 h; series mostly up to 115 µM; activity change, negative = cytotoxicity: at the top concentration
In short: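 ATP-coupled CellTiter-Glo luminescence served as viability read-out, recorded 10 min after reagent addition at room temperature. HEK 293 cells, 250 cells/well, had been incubated with pintool-transferred compound for 48 or 72 hr at 37 degree Celsius.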
On the % scale 0 is the no-effect control and ±100 the full control effect; potency means the concentration at half of the fitted maximal effect.

Compound	activity change, negative = cytotoxicity	Potency	outcome
COCC(=O)N[C@H]1CC(C)(C)[C@@H]2C[C@@](C)(O)CC[C@]12CCC(=O)N1CCN(c2ccccc2OC)CC1	-24.2%	–	–
CC(=O)NC1(C)CCN(Cc2cccc(-c3ccc(C(=O)c4ccccc4)cc3)c2)C1 (stereo not given)	–	39.8 µM (active)	–
CC(C)CNC(=O)c1nc2sccn2c1-c1ccncc1	–	–	inactive [at 172 µM]
CN(Cc1csc(-c2ccccc2)n1)c1cc(C2CC(O)C2)nc(N)n1 (stereo not given)	–	25.1 µM (active)	–
CC1(c2ccccc2)N(Cc2ccccc2)C(=O)OC12CCN(c1ccncc1)CC2 (stereo not given)	–	89.1 µM (active)	–
CNc1nc(C(=O)NCc2ccc3[nH]c(-c4ccc(F)cc4)c(C)c3c2)cs1	–	39.8 µM (active)	–
O=C(C[C@@H]1CCNC[C@@H]1Cc1cc(-c2ccc(F)cc2)on1)NCCN1CCOCC1	-4.57% [at 172 µM]	–	–
Cc1ccc(NC(=O)N2CC[C@H]3C(=O)NCCCCCN(Cc4cccnc4)[C@@H]3C2)cc1C	-11.9%	–	–
Cc1ccc(OCC(=O)NCc2cccnc2N2CCOCC2)cc1	–	–	inactive
O=C1NCc2ccccc2CC12CCN(Cc1ccc(O)cc1)CC2	2.63%	–	–
Cc1nn2c(c1-c1ccccc1-c1ccccc1)N(C(=O)CN1CCOCC1)CCC2	-19.4% [at 172 µM]	–	–
COC(=O)[C@H](Cc1ccc(OC)cc1)NC(=O)[C@H]1CN(S(=O)(=O)c2ccccc2)CCN1C(C)=O	-2.68%	–	–
Cc1cnc(C(=O)N[C@@H]2CCC[C@@H]2C(=O)Nc2ccc3c(c2)OCCO3)cn1	-7.64%	–	–
O=C(Nc1cccc(-n2cccn2)c1)C1CCCN(C2CCN(Cc3ccco3)CC2)C1 (stereo not given)	-1.69%	–	–
O=C(NCc1nnc2n1C(C(=O)NCCc1ccc(Cl)cc1)CC2)c1ccc(Cl)cc1Cl (stereo not given)	-7.78%	–	–
CN(C(=O)NCc1ccccc1)C1CCc2nn(CC3CC3)c(=O)n2CC1 (stereo not given)	–	–	inactive
COc1cc(CN2CCC3(CC2)CC(O)CCO3)ccc1F (stereo not given)	1.59%	–	–
Cc1cc2nc3n(c(=O)c2n1CC(=O)NC1CCCCC1)CCCC3	8.3%	–	–
O=C(c1cccc(F)c1)N1CCC(CCOc2ccc(F)cc2)C1 (stereo not given)	–	44.7 µM (active)	–
C#CCNC(=O)CC[C@H]1CNC(=O)[C@@H]2[C@@H](CCN2Cc2ccc(N(C)C)cc2)N1C	-24.8% [at 172 µM]	–	–
Cc1nn2c(c1-c1ccccc1C(C)C)N(C(=O)c1cnccn1)CCC2	-10.1% [at 172 µM]	–	–
CCOc1ccccc1C(=O)N1CCC(Oc2ncccc2C(=O)N(C)C)C1 (stereo not given)	-24%	–	–
N#Cc1cccc(CN2CCCN(S(=O)(=O)c3ccccc3)CCC(=O)NCC2)c1	-29.8%	–	–
CN(C)c1ccc2ncc(Nc3ccccc3F)n2n1	–	112 µM (active)	–
O=C(c1cccnc1)N1C[C@@H](F)[C@@H](OCc2nc3ccc(C(F)(F)F)cc3[nH]2)C1	-27.9% [at 172 µM]	–	–

Compound	activity change, negative = cytotoxicity	Potency	outcome
COCc1cccc(C(=O)N2CC[C@@](C)(O)[C@@H](O)C2)n1	-0.59%	–	–
COc1ccc(CC(=O)N2CCC3(CC2)CC(O)CCO3)cc1OC (stereo not given)	-5.09%	–	–
Cn1ncc2c(C(=O)NCC#N)cc(-c3cccc(C(F)(F)F)c3)nc21	-14.6%	–	–
O=C(CCC1CCCC1)N1CCC2(CC1)CC(O)CCO2 (stereo not given)	2.16%	–	–
COc1ccc(-c2cccc(C(=O)N3CCN(C(=O)c4ccc(F)cc4)CC3)c2)nn1	–	inactive	–
Cc1ccc(N2CCN(C(=O)c3ccc4c(c3)N(C)C3CCCCCN3C4=O)CC2)cc1 (stereo not given)	–	39.8 µM (active)	–
CC(=O)Nc1ccc(S(=O)(=O)N[C@H]2CO[C@H]3[C@@H]2OC[C@@H]3n2nnnc2Oc2ccccc2)cc1	-19.3%	–	–
C=CCNC(=O)c1cn2c(n1)CN(C(=O)c1ccccc1F)CC2	2.59%	–	–
COc1ccccc1-n1c(=O)c(C(=O)N2CCN([S+](=O)([O-])c3cccs3)CC2)nc2cccnc21	0.116%	–	–
CCCN(CC1CCOC1)S(=O)(=O)c1ccc(C(F)(F)F)cc1 (stereo not given)	–	–	inactive
CC(C)N1CCC(OCCCNC(=O)C2Cn3cccc3C(=O)N2)CC1 (stereo not given)	–	inactive	–
F[C@@H]1CN(C2CCC2)C[C@@H]1OCc1nc2ncccc2[nH]1	-5.83% [at 230 µM]	–	–
COc1ccccc1C(O)c1nc(Nc2ccc(C(F)(F)F)cc2)n[nH]1 (stereo not given)	–	89.1 µM (active)	–
O=C(CCn1ccn2nc3c(c2c1=O)CCCC3)Nc1ccc(Cl)c(C(F)(F)F)c1	–	44.7 µM (active)	–
CCOc1ncccc1C(=O)N1CCN(Cc2ccccc2)CC(O)C1 (stereo not given)	-16.2%	–	–
COCCn1c(=O)n([C@H]2CCCN(C(=O)c3ccccc3F)C2)c2ncccc21	–	–	inactive
FC(F)(F)c1ccc(CN2CCn3c(nnc3-c3ccccc3)C2)cc1	–	89.1 µM (active)	–
COc1ccc(Cn2c(CN(C)S(C)(=O)=O)n[nH]c2=O)cc1	1.29%	–	–
CN1C(=O)C(CC(=O)NCc2ccccc2F)Sc2ncccc21 (stereo not given)	25.8%	–	–
Cc1ccc(CN2CCN(c3nc4ccccc4o3)CC2CCO)cc1 (stereo not given)	–	44.7 µM (active)	–
COc1ccc(C2Cn3cnc(C(=O)N4CCC(C(=O)NCc5cccc(F)c5)CC4)c3CO2)cc1 (stereo not given)	17.2%	–	–
NS(=O)(=O)c1ccc(F)c(C(=O)NCc2noc(-c3ccco3)n2)c1	-23.5%	–	–
Cc1cc2occ(CC(=O)N3CC[C@](C)(O)[C@@H](O)C3)c2cc1Cl	-2.57%	–	–
O=C([C@@H]1C[C@H](F)CN1S(=O)(=O)c1ccc(Cl)cc1)N1CCCCC1	2.25%	–	–
Cn1ncc2c(C(=O)N3CCN(c4ncccn4)CC3)cc(-c3ccc(C(F)(F)F)cc3)nc21	–	50.1 µM (active)	–
